From PubChem BioAssay AID1159580 (chemical genetic matrix, 2015)
The campaign covered roughly 5,500 compounds. About 2,000 (36%) were called active. Roughly 18% stayed inconclusive and do not appear here. Rule as the data show it: active = normalized growth mostly below about 0.91 (no sharp cut-off); inconclusive = no clear call, values can overlap the other calls; inactive = mostly above about 0.92. The list shows a part of the results.

Test: chemical genetic growth profiling, strain panel (AID 1159580);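 also: tested at 20 µM; growth read once vehicle control cultures reached saturation at 30 °C; 1 = growth at the plate median or of vehicle wells; lower values mean less growth of the strain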
Details: S. cerevisiae deletion strains, growth OD
[1] = locus YAL013W, strain DEP1, hits give low values
[2] = locus YBR229C, strain ROT2, hits give low values
[3] = locus YCL061C, strain MRC1, hits give low values
[4] = locus YDL101C, strain DUN1, hits give low values
[5] = locus YDR150W, strain NUM1, hits give low values
[6] = locus YEL061C, strain CIN8, hits give low values
[7] = locus YGR078C, strain PAC10, hits give low values
[8] = locus YHR030C, strain SLT2, hits give low values
[9] = locus YHR087W, strain rtc3, hits give low values
[10] = locus YJL187C, strain SWE1, hits give low values
[11] = locus YJR043C, strain POL32, hits give low values
[12] = locus YJR075W, strain HOC1, hits give low values
[13] = locus YLR039C, strain RIC1, hits give low values
[14] = locus YLR058C, strain SHM2 (second series), hits give low values
[15] = locus YLR085C, strain ARP6, hits give low values
[16] = locus YLR262C, strain YPT6, hits give low values
[17] = locus YML094W, strain GIM5, hits give low values
[18] = locus YMR219W, strain ESC1, hits give low values
[19] = locus YMR263W, strain SAP30, hits give low values
[20] = locus YMR307W, strain GAS1, hits give low values
[21] = locus YNL153C, strain GIM3, hits give low values
[22] = locus YNL298W, strain CLA4 (second series), hits give low values
[23] = locus YNL322C, strain KRE1, hits give low values
[24] = locus YNR030W, strain Alg12, hits give low values
[25] = locus YOL006C, strain TOP1, hits give low values
[26] = locus YPL055C, strain LGE1, hits give low values
[27] = locus YPL241C, strain CIN2, hits give low values
[28] = locus YPR135W, strain CTF4, hits give low values
[29] = locus YKL190W, strain CNB1, hits give low values

Measured: normalized growth

Cc1ccc2cc(C)c(C)cc2c1
inactive: [1] 0.994 | [2] 0.991 | [3] 0.992 | [4] 1.02 | [5] 1.05 | [6] 1 | [7] 0.99 | [8] 0.729 | [9] 1.01 | [10] 0.993 | [11] 0.989 | [12] 0.961 | [13] 0.897 | [14] 0.992 | [15] 0.949 | [16] 0.831 | [17] 1 | [18] 1.01 | [19] 1 | [20] 0.742 | [21] 0.952 | [22] 0.957 | [23] 0.985 | [24] 0.958 | [25] 0.902 | [26] 1.02 | [27] 0.995 | [28] 0.899

Cc1ccc(Oc2ccc(C)cc2)cc1
inactive: [1] 0.993 | [2] 0.999 | [4] 1.01 | [5] 0.999 | [6] 0.976 | [7] 1 | [9] 1.03 | [10] 0.993 | [11] 0.992 | [12] 1.01 | [29] 1 | [13] 0.897 | [14] 0.991 | [15] 0.864 | [16] 0.889 | [17] 1.06 | [18] 1 | [19] 0.969 | locus YNL128W, strain TEP1, hits give low values 0.995 | [21] 0.999 | [22] 0.96 | [23] 0.993 | [24] 0.962 | [26] 1.02 | [27] 0.936 | [28] 0.912
active: [8] 0.663

CC(C)(N=NC(C)(C)C(=N)N)C(=N)N
inactive: locus YAL021C, strain ccr4, hits give low values 0.995 | locus YAL026C, strain drs2, hits give low values 1.05 | locus YAL030W, strain snc1, hits give low values 1.02 | locus YBL061C, strain skt5, hits give low values 1.02 | locus YBR009C, strain hhf1, hits give low values 1.07 | locus YBR023C, strain chs3, hits give low values 1.02 | locus YBR171W, strain sec66, hits give low values 1.03 | locus YBR231C, strain swc5, hits give low values 1.04 | locus YBR279W, strain paf1, hits give low values 1.03 | locus YCL011C, strain gbp2, hits give low values 1.03 | locus YCL016C, strain dcc1, hits give low values 1.03 | [3] 1.03 | locus YCL069W, strain vba3, hits give low values 1.02 | locus YCR088W, strain abp1, hits give low values 1.02 | locus YDL005C, strain med2, hits give low values 1.03 | locus YDL040C, strain nat1, hits give low values 1.02 | locus YDR001C, strain nth1, hits give low values 1.02 | locus YDR069C, strain doa4, hits give low values 1.03 | locus YDR137W, strain rgp1, hits give low values 0.998 | locus YDR159W, strain sac3, hits give low values 1.05 | locus YDR195W, strain ref2 1 | locus YDR297W, strain sur2, hits give low values 1.02 | locus YDR334W, strain swr1, hits give low values 1.03 | locus YDR335W, strain msn5, hits give low values 1.02 | locus YDR392W, strain spt3, hits give low values 0.98 | locus YEL003W, strain gim4, hits give low values 1.03 | locus YEL037C, strain rad23, hits give low values 1.02 | locus YEL061C, strain CIN8 (second series), hits give low values 1.02 | locus YER015W, strain faa2, hits give low values 1.03 | locus YER016W, strain bim1, hits give low values 1.04 | locus YER111C, strain swi4, hits give low values 1.03 | locus YER155C, strain BEM2 (second series), hits give low values 1.03 | locus YFR010W, strain ubp6, hits give low values 1.03 | locus YGL167C, strain pmr1, hits give low values 1.03 | locus YGL173C, strain kem1, hits give low values 1.05 | locus YGL227W, strain vid30, hits give low values 1.02 | locus YGL240W, strain doc1, hits give low values 1.04 | locus YGL253W, strain hxk2, hits give low values 1.01 | locus YHR013C, strain ard1, hits give low values 1.05 | locus YHR027C, strain rpn1, hits give low values 1.03 | [8] 0.971 | locus YHR079C, strain IRE1, hits give low values 0.971 | locus YHR142W, strain chs7, hits give low values 0.965 | locus YJL092W, strain hpr5, hits give low values 1.03 | locus YJL095W, strain BCK1 (second series), hits give low values 1.02 | locus YJL095W, strain BCK1, hits give low values 0.969 | locus YJL115W, strain asf1, hits give low values 1.02 | locus YJL129C, strain trk1, hits give low values 1.03 | locus YJL154C, strain vps35, hits give low values 1.02 | locus YJL164C, strain tpk1, hits give low values 1.02 | locus YJL166W, strain qcr8, hits give low values 1.01 | [10] 1.02 | locus YJR066W, strain TOR1, hits give low values 0.896 | locus YKL160W, strain elf1, hits give low values 0.99 | locus YKR026C, strain gcn3, hits give low values 1.02 | locus YKR091W, strain srl3, hits give low values 1.02 | locus YLL001W, strain dnm1, hits give low values 1.03 | locus YLL026W, hits give low values 1.02 | locus YLL041C, strain sdh2, hits give low values 1.02 | locus YLR027C, strain aat2, hits give low values 1.03 | locus YLR113W, strain HOG1, hits give low values 0.985 | locus YLR221C, strain rsa3, hits give low values 1.02 | locus YLR258W, strain gsy2, hits give low values 1.04 | locus YLR262C, strain YPT6 (second series), hits give low values 1.03 | locus YLR320W, strain mms22, hits give low values 1.07 | locus YLR342W, strain FKS1, hits give low values 1.03 | locus YLR357W, strain rsc2, hits give low values 1.06 | locus YLR370C, strain arc18, hits give low values 1.03 | locus YLR384C, strain iki3, hits give low values 1.02 | locus YML120C, strain ndi1, hits give low values 1.04 | locus YMR058W, strain fet3, hits give low values 1.03 | locus YMR125W, strain sto1, hits give low values 1.04 | locus YMR129W, hits give low values 1.01 | locus YMR205C, strain PFK2, hits give low values 1.08 | locus YMR231W, strain pep5, hits give low values 1.02 | locus YNL071W, strain lat1, hits give low values 1.02 | locus YNL183C, strain NPR1, hits give low values 0.906 | locus YNL209W, strain ssb2, hits give low values 1.03 | locus YNL248C, strain rpa49, hits give low values 0.99 | locus YNL322C, strain KRE1 (second series), hits give low values 1.01 | locus YNR049C, strain mso1, hits give low values 1.02 | locus YOR001W, strain rrp6, hits give low values 1.02 | locus YOR070C, strain gyp1, hits give low values 1.04 | locus YOR080W, strain dia2, hits give low values 1.03 | locus YOR083W, strain WHI5, hits give low values 0.988 | locus YOR106W, strain vam3, hits give low values 0.886 | locus YOR231W, strain MKK1, hits give low values 0.976 | locus YOR265W, strain rbl2, hits give low values 1.02 | locus YOR270C, strain vph1, hits give low values 1.02 | locus YOR290C, strain snf2, hits give low values 1 | locus YPL051W, strain arl3, hits give low values 1.01 | locus YPL078C, strain atp4, hits give low values 0.983 | locus YPL106C, strain sse1, hits give low values 1.05 | locus YPL240C, strain hsp82, hits give low values 1.01 | locus YPL256C, strain CLN2, hits give low values 0.979

C[C@H]1OC[C@@H](C[N+](C)(C)C)O1
inactive: locus YAL040C, strain CLN3, hits give low values 1.01 | locus YCL061C, strain MRC1 (second series), hits give low values 1.01 | [5] 1 | locus YDR363W, strain ESC2, hits give low values 1.02 | locus YER002W, strain NOP16, hits give low values 1.04 | [20] 1 | [21] 1.02 | locus YNL175C, strain NOP13, hits give low values 1.02 | locus YNL197C, strain WHI3, hits give low values 1 | locus YNL224C, strain SQS1, hits give low values 1.02 | [23] 1.02 | locus YOR083W, strain WHI5 (second series), hits give low values 1.03 | [26] 1.05

CC(SCc1ccccc1)C(=O)O (configuration not stated)
inactive: [1] 0.971 | [2] 0.965 | [3] 0.997 | [4] 1 | locus YDL134C, strain PPH21, hits give low values 1 | [5] 0.91 | [6] 1.04 | [7] 0.994 | [8] 0.992 | [9] 0.978 | [10] 0.986 | [11] 0.981 | [12] 0.965 | [29] 1 | [13] 1.02 | [14] 0.988 | [15] 1.01 | [16] 1.02 | [17] 1.02 | [18] 0.979 | [19] 0.984 | [21] 0.981 | [22] 1.04 | [23] 0.991 | [24] 1 | [25] 1.02 | [26] 0.856 | [27] 1 | [28] 0.976
